# Screening data (PubChem)
# EphB4 ephrin blk: blocks human EphB4 binding to ephrin-B2. actives 0.15% (n = 97,000). inhibition, % at 7 µM. EphB4 LBD / TNYL-RAW-Alexa532 peptide, fluorescence polarization;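 active = inhibition above the screen-wide mean inhibition plus 3 SD, cut at about 15% in these data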;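 note: 0% = DMSO wells and 100% = excess unlabeled TNYL-RAW peptide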
# Target sequence (P54760 whole entry, looked up, the tested form may be a part): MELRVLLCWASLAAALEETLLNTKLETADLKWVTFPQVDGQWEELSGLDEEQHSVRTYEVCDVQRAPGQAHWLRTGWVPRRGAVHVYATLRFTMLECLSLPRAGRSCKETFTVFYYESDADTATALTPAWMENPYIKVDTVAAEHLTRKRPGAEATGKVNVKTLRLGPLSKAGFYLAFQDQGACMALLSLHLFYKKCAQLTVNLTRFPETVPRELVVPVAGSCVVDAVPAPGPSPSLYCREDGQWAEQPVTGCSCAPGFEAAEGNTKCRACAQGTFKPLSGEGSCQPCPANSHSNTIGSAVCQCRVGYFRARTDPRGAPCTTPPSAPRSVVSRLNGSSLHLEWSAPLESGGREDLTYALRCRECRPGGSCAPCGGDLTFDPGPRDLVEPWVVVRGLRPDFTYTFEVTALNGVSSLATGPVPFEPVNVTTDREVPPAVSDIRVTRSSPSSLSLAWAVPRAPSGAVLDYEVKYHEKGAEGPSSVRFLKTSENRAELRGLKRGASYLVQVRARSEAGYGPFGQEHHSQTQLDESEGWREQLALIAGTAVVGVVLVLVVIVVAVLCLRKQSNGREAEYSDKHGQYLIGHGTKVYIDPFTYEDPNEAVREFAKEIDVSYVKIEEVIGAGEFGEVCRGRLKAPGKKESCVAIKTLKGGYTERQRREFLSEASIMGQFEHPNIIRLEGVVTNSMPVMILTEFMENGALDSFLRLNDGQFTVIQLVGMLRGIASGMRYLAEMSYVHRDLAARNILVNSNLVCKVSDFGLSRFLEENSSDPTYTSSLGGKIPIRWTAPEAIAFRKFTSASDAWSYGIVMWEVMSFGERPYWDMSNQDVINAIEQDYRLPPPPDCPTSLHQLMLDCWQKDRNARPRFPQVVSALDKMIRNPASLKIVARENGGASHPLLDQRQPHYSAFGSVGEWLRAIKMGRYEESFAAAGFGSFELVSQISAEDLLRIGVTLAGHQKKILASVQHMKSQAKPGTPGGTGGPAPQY
# hDAT+cocaine: changed human dopamine transporter uptake under cocaine IC80. Q01959. LLC-PK1 hDAT cells, [14C]-dopamine uptake with cocaine IC80; actives deviate in either direction. B-score at 10 µM. actives 1.3% (n = 110,000). AID 449768;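 active = Z score or B-score, a plate-position-corrected score, falls beyond the plate's 99.7% confidence bounds, in either direction; inactive = both scores lie inside the 99.7% bounds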;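 note: scored against the spread of the other compound wells on the same plate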
# D1 mod: allosteric modulators of human D1 dopamine receptor; B-score at 10 µM; HEK293 D1, CRE-luciferase, dopamine EC30 potentiation; actives deviate in either direction; P21728; actives 5.9% (n = 58,000);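 active = luminescence count or its row- and column-corrected plate score outside the 99.7% band of the plate's sample wells, on either side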
# * = called active by the depositor; . = no result shown. Only a selection was taken, and hits are over-represented in it overall.
SMILES,EphB4 ephrin blk,hDAT+cocaine,D1 mod
COc1ccc([C@@H]2C[C@H](c3ccccc3)Oc3cc(C)cc(C)c32)cc1,.,-0.18,.
CCc1ccc(C2C(C#N)=C(N)SC(N)=C2C#N)cc1,-11,-0.45,1.9
COc1ccc(N(CC(=O)Nc2ccc(S(=O)(=O)N3CCOCC3)cc2)S(=O)(=O)c2ccccc2)cc1,-2,-0.016,.
Cn1c(SCc2cccc3ccccc23)nnc1-c1ccco1,7,2.7*,0.13
Cc1ccc(NC(=O)c2c(Cl)n(C)c3ccccc23)cc1,6,.,.
C=CCc1c(C)c(C#N)c2nc3ccccc3n2c1N1CCN(C)CC1,.,.,16*
COCCn1c(CN2CCN(c3ccccc3F)CC2)nc2c1c(=O)n(C)c(=O)n2C,.,.,1.1
Cc1nc2sccn2c(=O)c1CCN1CCC(=C(c2ccccc2)c2ccc(F)cc2)CC1,.,-3.5*,-3.4
COc1ccc(Oc2coc3c(CN(C)C)c(O)ccc3c2=O)cc1,-5,-0.86,-4.3*
COc1ccc(CCNC(=O)c2cnn3c(C(F)F)cc(C)nc23)cc1OC,-7,1.6,.
Cn1nc(OC(=O)Nc2ccc(Cl)cc2)cc1C(F)(F)F,0,-2.9*,.
O=C1C(Nc2cccc(O)c2)=C(N2CCCCC2)C(=O)c2ccccc21,4,-2.7*,.
Cc1cc(C)c2c(n1)nn1c(N3CCN(c4ccccc4)CC3)cc(C)nc21,9,0.27,-4.1*
O=C(CSc1nc2ccccc2o1)Nc1ccccc1N1CCOCC1,1,-1.2,.
Cc1nc(N)c(C#N)c(-c2ccccc2)c1C,5,-0.61,-0.54
Cc1ccc(NC(=O)C2C3/C=C\CCCCC32)cc1C (centres undefined),-5,-0.22,.
Cc1cc(-c2cccc([N+](=O)[O-])c2)nc2ccc3ccccc3c12,-4,-0.82,.
COc1ccc(C2/C=C\CNCC(=O)N2Cc2ccc(F)cc2)cc1 (centres undefined),.,-1.2,.
CC(C)[C@@H]1NC(=O)c2cc([N+](=O)[O-])cc(F)c2NCCC[C@@H](C(N)=O)NC(=O)[C@H](CO)NC1=O,.,-0.11,.
CN1CCN(CCCC(=O)c2ccc(F)cc2)CC1,2,0.72,-1.6
CCOC(=O)C1=C(C)Nc2ccc(C)cc2S1,4,0.17,.
COc1ccc(C(C)=O)cc1COc1ccc(-n2cnnn2)cc1,1,-0.44,.
Cc1nn(C)cc1/C=N\NC(=O)c1ccc2c(c1)c(C)c(C)n2Cc1ccccc1,-6,0.7,.
CCO[C@H]1OC(C(=O)N2CCOCC2)=C[C@@H](c2coc3ccccc3c2=O)[C@@H]1CCCO,.,-0.59,.
CC1=NN(C(=O)c2cccc(Cn3nc(C)c([N+](=O)[O-])c3C)c2)C(O)(C(F)(F)F)C1 (centres undefined),-2,0.081,.
SMILES,EphB4 ephrin blk,hDAT+cocaine,D1 mod
COc1cccc(COc2cc3ccccc3nc2C)c1,5,-0.76,.
CC(C)c1ccc(-c2nc(N3CCCC3)nc3n[nH]c(N)c23)cc1,.,0.42,0.05
Cc1ccc(Nc2ncnc3nc[nH]c23)cc1Cl,2,-1.4,-3.5*
CC1=CC(=C2C(=O)c3ccccc3C2=O)C=C(C)O1,7,.,.
O=C(c1ccc([N+](=O)[O-])cc1)N(Cc1ccc(Br)cc1)N1C(=O)CCCC1=O,6,-7.4*,.
COc1cc(C(=S)N2CCCC2)cc(OC)c1O,-2,-0.39,.
O=S(=O)(c1ccc(F)cc1)n1ccc(-c2cccc(OCc3ccc(Cl)cc3Cl)c2)n1,-1,0.043,.
COc1ccc(C2=NOC(C(=O)N3CCCCCC3)C2)cc1OC (centres undefined),-3,0.85,0.42
Cc1ccc(N(C)C(=O)N2CCN(S(=O)(=O)c3c(C)cc(C)cc3C)CC2)cc1,-6,0.31,.
CCC1(CC)C(=O)N(C)C(=O)NC1=Nc1ccc(OC)cc1,4,0.24,.
N#Cc1cc2c(nc1SCC(O)CS(=O)(=O)Cc1ccccc1)CCCC2 (centres undefined),-4,-0.31,-3.6*
O=C(c1cccc(COc2ccc(Cl)cc2Cl)c1)N1CCN(c2ccccn2)CC1,2,0.75,-2.7
Cc1cccc(NC(=O)Nc2ccc(C#N)cc2)n1,.,-0.24,-5.2*
CSCCC(NS(=O)(=O)c1ccc(Cl)cc1)C(=O)OCC(=O)NC1CCCCC1 (centres undefined),-7,3.2*,.
CCOC(=O)c1c(C)nc2sc(C(=O)Nc3ccc(C(C)=O)cc3)c(N)c2c1-c1ccc(OC)cc1,2,3.6*,.
CSc1nc2ccccc2n1Cc1c(Cl)cccc1Cl,1,1.6,.
O=C(CSc1nc2ccccc2c(=O)n1-c1ccc(F)cc1)NCc1ccco1,-2,0.58,.
O=C(CSc1ccc2nnc(-c3ccc(Cl)cc3)n2n1)N1CCCC1,.,0.47,5.6*
CC(=O)Cc1nsc(NC(=O)c2cn(-c3ccccc3)nc2-c2ccc(Br)cc2)n1,-2,0.17,.
CSc1sc(C(=O)O)c2c1C(=O)CC(C)(C)C2,.,0.37,.
CCOC(=O)c1sc(NC(=O)C(CC)Sc2nnc3c4ccccc4n(CC)c3n2)nc1C (centres undefined),.,.,4.2*
CC(=O)O[C@@H]1[C@H]2[C@@H](C[C@@H](C)[C@@H]3CCC(=O)[C@@]13C)OC(=O)[C@@H]2C,.,0.11,.
CCN(CC)c1ccc(NC(=O)CN2CCN(c3ccc(F)cc3)CC2)cc1,-1,-1.3,-0.059
COc1ccc(-n2nnnc2SC(C)C(N)=O)cc1 (centres undefined),-3,-5.2*,0.074
CCC(Cc1ccccc1)NC(=O)CCn1cccc1 (centres undefined),-1,0.29,.
SMILES,EphB4 ephrin blk,hDAT+cocaine,D1 mod
Cc1ccc2oc(=O)c3cnn(CC(=O)Nc4cc(-c5cccc(F)c5)no4)c3c2c1,.,-0.13,.
COc1ccc(OC)c(Nc2nc(N)nc(CSc3nnc(-c4ccncc4)o3)n2)c1,4,.,.
O=C(CCN1CCCCC1)NCC1OCCc2ccccc21 (centres undefined),2,0.94,-0.92
O=c1oc2ccccc2c2nccnc12,-6,0.32,-0.26
CCC1(COC(NC(=O)c2cccnc2)(C(F)(F)F)C(F)(F)F)COC1,8,0.62,-7*
COc1cc(S(=O)(=O)N2CCCCC2)ccc1NC=O,1,.,-4.2*
CC(NS(=O)(=O)c1ccc(Br)cc1)C(c1cccs1)N1CCOCC1 (centres undefined),.,0.75,.
Cc1cccc(/N=C/c2c(O)[nH]c3ccccc23)n1,-2,1.3,0.94
C=CCSc1nnc(-c2cc3c(-c4ccccc4)nn(C)c3s2)n1C,1,1.2,.
CCn1cc(C(=O)OCC(=O)Nc2c(C)n(C)n(-c3ccccc3)c2=O)c(=O)c2ccc(C)nc21,-6,1.3,0.64
COc1ccc(-c2cn3c(C)c(C(=O)N4CCCc5ccccc54)sc3n2)cc1,-6,1.9,0.014
CCOc1ccc(NC(=O)CC2C(=O)N(c3cccc(OC)c3)C(=O)N2C(C)C)cc1 (centres undefined),.,0.26,.
COCCNC(=O)CCCCCn1c(=S)[nH]c2ccccc2c1=O,1,0.029,.
CCN(CC)c1ccc(NC(=O)CN2CCN(CC(=O)Nc3ccccc3F)CC2)cc1,6,2.5*,0.72
Cc1cc(C)n(-c2nncc(-c3ccccc3)n2)n1,.,0.94,-0.018
Cc1ccccc1Cc1c(C)nc2c(C(=O)NCc3ccco3)cnn2c1C,2,3*,1.6
CCCCC(=O)Nc1cccc(-c2nnc(-c3ccccc3)o2)c1,-8,2.8*,0.078
Cc1cccc(N2CCN(C(=O)c3cc4c(=O)n(C)c5ccccc5c4n3C)CC2C)c1 (centres undefined),11,0.068,-4.8*
